Sampled rows, rich in hits. Any-hit rate of the full collection: about 3.3%.
Wnt bcat act: Wnt/beta-catenin pathway activators, primary screen, cell-based, plate reader, single point; Wnt/beta-catenin reporter cell assay, activator; activation, % at 9.35 µM; 300,000 tested, 1.2% active; AID 743398, 2014; in the data active means activation above about 30%, passing the limit was not always enough; inconclusive means no clear call, values can overlap the other calls;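 further: 0% = neutral control wells and 100% = positive control wells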
esBAF inh: Bmi1 luciferase reporter increase in mESCs, primary screen, esBAF inhibitor project, mouse ES cells, Bmi1 luciferase knock-in, single point; 24 h; 100% = twice the neutral-well signal; 350,000 tested, 2% active; reporter increase, % at 12.5 µM; in the data active means activation above about 40%; inconclusive means no clear call, values can overlap the other calls;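 further: 0% = median of the plate's neutral control wells and 100% = double that signal; a rise in the Bmi1 reporter signal indicates esBAF inhibition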
MITF act: activators of MITF-driven TRPM1 promoter reporter, primary screen, cell-based, SK-MEL-5, luciferase, single point | SK-MEL-5 TRPM1-promoter luciferase, 24 h; % of positive control, neutral wells = 0 | activation, % at 12.5 µM | 300,000 tested, 0.75% active | AID 588334, 2011;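 active means mean activation of at least 80% with every replicate also reaching 80%; inconclusive means mean reaches 80% but some replicate falls short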;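 further: 0% = neutral control wells and 100% = parthenolide positive control wells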
Statin myotox sup: suppressors of statin myotoxicity in C2C12 myotubes, primary screen, cell-based, single point, plate reader; C2C12 myotubes + simvastatin, ATP luminescence, 48 h; scaled: DMSO 0, geranylgeraniol control 100; AID 602340, 2012; rescue of ATP level, % at 7.49 µM; 330,000 tested, 0.78% active;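 active means mean ATP rescue above about 67%, or every replicate alone reaching that limit, limit read from the data, passing the limit was not always enough; inconclusive means no clear call, values can overlap the other calls; inactive means mean under the limit and some replicate under it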;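 further: myotubes were challenged with 10 µM simvastatin during compound exposure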
GAA850 FXN act: FXN promoter activators, primary screen, cell-based, luciferase luminescence, HEK293 lucGAA850; HEK293 lucGAA850 FXN promoter luciferase reporter, 24 h; percent of 10 µM SAHA response; activation, % at 6 µM; 360,000 tested, 0.56% active;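 active means activation above the average of all compounds screened plus 3 SD, cutoff fixed separately per campaign, cut at about 7.5% in these data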;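 further: 0% = DMSO wells and 100% = 10 µM SAHA wells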
GAA30 counter: GAA30 FXN promoter activators, confirmation, counter-screen for GAA850 frataxin promoter activator project, cell-based, luminescence, HEK293, lucGAA30, triplicate; activation, % at 6 µM; HEK293 lucGAA30 FXN promoter luciferase, 24 h; DMSO = 0%, 5 µM ipriflavone = 100%; shares compounds with GAA850 FXN act; AID 588350, 2011; 1,900 tested, 66% active;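 active means mean activation above the mean of solvent-only control wells plus 3 SD, cut at about 22% in these data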;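 further: counterscreen of GAA850 promoter hits where activity marks nonselective or luminescence artifacts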
FXN GAA850 conf: FXN GAA850 promoter activators in reporter cells, confirmation, cell-based, luminescence, HEK293 lucGAA850, triplicate. shares compounds with GAA850 FXN act. HEK293 lucGAA850 FXN promoter luciferase reporter, 24 h; 100% = activation by SAHA. activation, % at 6 µM. 1,900 tested, 86% active;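 active means mean activation above a set limit taken from the primary screen, cut at about 8% in these data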;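 further: 0% = DMSO wells and 100% = 10 µM SAHA wells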
Ring1 derepress: Ring1 mRNA increase in mouse ESCs, confirmation, esBAF inhibitor project, cell-based, mouse ESC, RT-qPCR, cherry-pick; fold change at 33 µM; shares compounds with esBAF inh; AID 743176, 2013; mouse ESC E14, Ring1 mRNA RT-qPCR fold change; 550 tested, under 10 active;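 active means Ring1 gene expression raised more than 2-fold over untreated cells in both replicates at either tested dose; inconclusive means only one replicate above 2-fold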;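 further: Ring1 transcript normalised to actin housekeeping signal by TaqMan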
Fgf4 repress: Fgf4 mRNA decrease in mouse ESCs, confirmation, esBAF inhibitor project, cell-based, mouse ESC, RT-qPCR, cherry-pick | shares compounds with esBAF inh | Fgf4 expression fold change at 33 µM | 550 tested, 4% active | AID 743177, 2013 | mouse ESC E14, Fgf4 mRNA qPCR fold change; active compounds read low;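 active means Fgf4 expression under 0.8 fold of control in both repeat measurements at one or both tested doses; inconclusive means under 0.8 fold in just a single repeat measurement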;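 further: Fgf4 transcript normalised to actin in duplex TaqMan qPCR; cells exposed to compound for 24 h before lysis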
Bmi1 derepress: esBAF inhibition via Bmi1 de-repression, confirmation, cell-based, RT-qPCR, mouse ESC, single point, cherry-pick | fold change at 33 µM | 550 tested, under 10 active | AID 743180, 2013 | mouse ESE14 ES cells, Bmi1 mRNA qPCR fold; active compounds read high | shares compounds with esBAF inh;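 active means Bmi1 expression fold change above 6 at either tested concentration, seen in replicate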;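 further: higher fold means more Bmi1 de-repression and stronger esBAF inhibition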
A549 tox SP: A549 cell cytotoxicity, cytotoxicity control, plate reader, single point, cherry-pick; shares compounds with esBAF inh; cell viability change % (negative = cytotoxic), % at 25 µM, hits read low; 550 tested, under 10 active; AID 743188, 2013; call rule not given here
HepG2 tox SP: HepG2 cell cytotoxicity, cytotoxicity control, plate reader, single point, cherry-pick; shares compounds with esBAF inh; active compounds read low; activity change, negative = inhibition, % at 25 µM; 550 tested, 4% active; in the data active means activity change below about -50%
HEK293 cytotox SP: HEK293 cell cytotoxicity, cytotoxicity control, plate reader, single point, cherry-pick | shares compounds with esBAF inh | activity change, negative = inhibition, % at 25 µM, hits read low | 550 tested, 3% active | AID 743190, 2013; in the data active means activity change below about -38%, passing the limit was not always enough
* hit, by the source's call; ? = inconclusive; nt = no result given.

SMILES | Wnt bcat act | esBAF inh | MITF act | Statin myotox sup | GAA850 FXN act | others
CCCC(=O)N1CCN(c2nc3ccc(Br)cc3s2)CC1 | 0 | 66* | 67 | -6 | 4 | Ring1 derepress=0.96;Fgf4 repress=0.89;Bmi1 derepress=1.4;A549 tox SP=-6;HepG2 tox SP=-14;HEK293 cytotox SP=-34
CN(C)C(=O)C[C@H]1CC[C@@H]2[C@H](COC[C@H](O)CN2C(=O)C2CC2)O1 | nt | -1 | nt | 16 | nt
COc1cccc(NC(=O)N(C)C[C@H]2OCc3cnnn3CCCC(=O)N([C@@H](C)CO)C[C@H]2C)c1 | nt | 0 | nt | 2 | nt
OC(c1ccc(OCc2ccccc2)cc1)c1nnc(-c2ccccc2)o1 (stereo not given) | 3 | 2 | 22 | nt | -2
Fc1cc(Cl)cc2ccc(-c3ccccc3)nc12 | 6 | 56* | nt | -15 | nt | Ring1 derepress=1.5;Fgf4 repress=0.98;Bmi1 derepress=1.8;A549 tox SP=9;HepG2 tox SP=67;HEK293 cytotox SP=-5
FC(F)(F)Oc1ccccc1-c1nnc(-c2cccc(C(F)(F)F)c2)o1 | 0 | 3 | 7 | -15 | 1
CN(/N=C/c1cccnc1)c1cnc2ccccc2n1 | 16 | nt | 19 | nt | 9.3* | GAA30 counter=132*;FXN GAA850 conf=34*
O=C(Nc1cc(F)ccc1F)N[C@H]1CC[C@@H](CCn2cc(C3CC3)nn2)O[C@@H]1CO | nt | -1 | nt | -8 | nt
CCOC(=O)c1sc(=NC(=O)c2ccccc2Br)n(C)c1C | 32* | 58* | ? | -23 | 11* | GAA30 counter=106*;FXN GAA850 conf=29*
Fc1ccc(N/N=C/c2ccncc2)c(F)c1 | 18 | nt | 63 | nt | 4
N#Cc1cc(O)c(-n2nnc3ccccc32)cc1C#N | -1 | 8 | -8 | -5 | 0
CCCC(=O)Nc1ccc2c(c1)C(=O)N(C)C[C@@H](OC)[C@@H](C)CN(CCc1ccccc1)[C@H](C)CO2 | nt | 2 | nt | 11 | nt
Cn1c(/C=C/c2ccc(Br)cc2)nc2ccccc2c1=O | 17 | 74* | 79 | 34 | 3 | Ring1 derepress=1.3;Fgf4 repress=?;Bmi1 derepress=1.6;A549 tox SP=6;HepG2 tox SP=6;HEK293 cytotox SP=9
Cc1ccc(OCc2cc(C(=O)NC(C)Cc3cccnc3)no2)cc1C (stereo not given) | 18 | 72* | 63 | 12 | 3 | Ring1 derepress=1.1;Fgf4 repress=1;Bmi1 derepress=1.9;A549 tox SP=0;HepG2 tox SP=-12;HEK293 cytotox SP=-11
Cc1cccc(C2(c3cccc(C)c3)CC2C(=O)NCC2CCCO2)c1 (stereo not given) | -3 | nt | -3 | nt | 2
CN(C)C(=O)[C@H]1[C@H](CO)[C@H]2Cn3c(ccc(C4=CCCC4)c3=O)[C@@H]1N2CC1CC1 | nt | 3 | nt | 16 | nt
O=C1CN(c2nc(-c3cccs3)nc3sc4c(c23)CCCC4)CCN1 | 18 | nt | 18 | nt | 9.3* | GAA30 counter=49*;FXN GAA850 conf=23*
Cc1noc(C)c1NC(=O)N(C)C[C@H]1Oc2cc(C#CCC3CCCC3)ccc2S(=O)(=O)N([C@@H](C)CO)C[C@H]1C | nt | -1 | nt | 11 | nt
CCN(CC)C(=O)c1sc2nc(-c3ccc(OC)cc3)cn2c1C | nt | 12 | nt | 24 | 9.8* | GAA30 counter=125*;FXN GAA850 conf=41*
COC(=O)Oc1ccc(/C=C/C(=O)OC(C)C)cc1OC(=O)OC | -1 | 10 | 65 | -9 | 11* | GAA30 counter=52*;FXN GAA850 conf=32*
CO[C@H]1CN(C)C(=O)c2cc(NS(=O)(=O)c3cn(C)cn3)ccc2OC[C@@H](C)N(C)C[C@@H]1C | nt | 3 | nt | 2 | nt
C[C@@H]1CCCCO[C@H](CN(C)C(=O)Nc2ccc(F)cc2)[C@H](C)CN([C@@H](C)CO)C(=O)c2cc(NC(=O)Nc3ccc(C(F)(F)F)cc3)ccc2O1 | nt | 1 | nt | nt | nt
Cc1ccc(OCCSc2nc(N)cc(N)n2)cc1 | 13 | nt | ? | nt | 9.1* | GAA30 counter=110*;FXN GAA850 conf=37*
C=CCNc1nc(NCc2cccc(OC)c2)c2sc(-c3ccccc3)cc2n1 | -2 | 71* | nt | -68 | 1 | Ring1 derepress=3.7*;Fgf4 repress=0.3*;Bmi1 derepress=17*;A549 tox SP=-7;HepG2 tox SP=-48;HEK293 cytotox SP=-66*
O=C(C[C@H]1C=C[C@H](NC(=O)Nc2ccccc2)[C@@H](CO)O1)NCc1cccc(F)c1 | nt | 3 | nt | -10 | nt
Cc1ccc(NC(=O)C2CCCN(c3ncccn3)C2)cc1C (stereo not given) | 11 | 55* | 52 | 1 | 2 | Ring1 derepress=1.2;Fgf4 repress=0.93;Bmi1 derepress=1.6;A549 tox SP=-6;HepG2 tox SP=-32;HEK293 cytotox SP=-10
Cc1cc(F)ccc1-c1cc(C(=O)Nc2ccc(F)cc2)[nH]n1 | 1 | 71* | nt | -5 | 4 | Ring1 derepress=1.2;Fgf4 repress=0.89;Bmi1 derepress=1.7;A549 tox SP=-7;HepG2 tox SP=3;HEK293 cytotox SP=-7
COC(=O)C1=C(C)N(C)C(=O)NC1c1cc(Cl)c(O)c(OC)c1 (stereo not given) | -2 | 3 | -1 | 10 | 7.8* | GAA30 counter=10;FXN GAA850 conf=12*
CC(C)NC(=O)Nc1ccc2c(c1)C(=O)N([C@@H](C)CO)C[C@H](C)[C@@H](CN(C)C(=O)c1ccccc1)OCCCC[C@H](C)O2 | nt | -6 | nt | -31 | nt

Screens deposited in PubChem BioAssay by several laboratories.
